# Results: PubChem BioAssay AID1626 (SRMLSC, 2009)
# Out of some 220,000 compounds screened, about 2,000 (0.91%) were called active. About 2% were inconclusive and are not listed. Rule as the data show it: inconclusive = inhibition above about 80% without an active follow-up result; inactive = below that; test concentration not stated here. Not all results are given here. Results with a measured potency or affinity are listed apart.
# Test: M. tuberculosis H37Rv growth inhibitors, H37Rv strain (AID 1626);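 also: bacteria incubated seven days before Alamar blue readout; 0% = bacteria only wells and 100% = bacteria with antibiotic wells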
# Settings: stronger effect = higher value, concentration not given here
row,SMILES,inhibition
1,N#C/C(=N\Nc1c(Cl)cccc1Cl)C(=O)NN,0.65% (inactive)
2,O=[N+]([O-])c1cc(/C=N\Nc2nc(-c3ccccc3)cs2)ccc1O,-2.52% (inactive)
3,O=C(Nc1ccccc1Cl)Oc1ccc(Cl)cc1Cl,-3.15% (inactive)
4,O=C(Nc1ccccc1Cl)Nc1ccccc1Cl,-9.3% (inactive)
5,Cn1c(NC(=O)C2CC2)cc(=O)n(C)c1=O,5.07% (inactive)
6,CCn1c(/C=C/c2ccccc2)nc2ccccc2c1=O,0.15% (inactive)
7,O=c1oc(/C=C/c2ccccc2)nc2sc3c(c12)CCC3,-3.48% (inactive)
8,COC(=O)c1cc(OC)c(OC)cc1NC(=O)c1cccnc1,4.7% (inactive)
9,CCCOc1c(Cl)cc(C(=O)NC)cc1OC,12% (inactive)
10,COC(=O)CC1C(=O)NCCN1C(=O)c1sc2ccccc2c1Cl (stereo not given),-9.23% (inactive)
11,O=C(COC(=O)Cc1ccccc1F)Nc1ccc(Cl)cn1,-6.09% (inactive)
12,CCOc1ccc2ncc(S(=O)(=O)c3ccccc3)c(N3CCC4(CC3)OCCO4)c2c1,-1.36% (inactive)
13,COc1ccc(S(=O)(=O)c2cnc3ccc(OC)cc3c2N2CCC3(CC2)OCCO3)cc1,9.48% (inactive)
14,Cc1ccc(N2C(=O)[C@@H]3[C@H](C2=O)C2c4ccccc4C=NN2[C@@H]3C(=O)c2ccc(Cl)cc2)cc1 (stereo not given in full),8.72% (inactive)
15,Cc1ccc(-n2cc(-c3ccc([N+](=O)[O-])cc3)[nH]c2=S)c(C)c1,3.47% (inactive)
16,Cc1ccc(C(=O)CSc2ccccn2)cc1,-3.3% (inactive)
17,O=C(O)c1ccnc(SCC(=O)c2ccccc2)c1,-4.56% (inactive)
18,CCC(CC)C(=O)Nc1cc([N+](=O)[O-])ccc1Cl,5.59% (inactive)
19,O=C(CCCC(=O)OCC(Cl)=C(Cl)Cl)Nc1ccccc1F,-0.28% (inactive)
20,CCOC(=O)c1ccccc1Nc1cn(C(C)=O)c2ccccc12,3.14% (inactive)
21,COC(=O)c1cn(C(=O)c2ccc(Cl)cc2)c2ccccc12,-3.26% (inactive)
22,CC(=O)N(c1ccc(Cl)cc1)c1cn(C(C)=O)c2ccccc12,11.9% (inactive)
23,CC(=O)n1cc(-c2ccncc2)c2ccccc21,8.31% (inactive)
24,O=Cc1[nH]c2ccccc2c1N(C(=O)CCl)c1ccc([N+](=O)[O-])cc1,-1.28% (inactive)
25,CC(=O)n1cc(Nc2ccc([N+](=O)[O-])cc2)c2ccccc21,3.13% (inactive)

row,SMILES,inhibition
1,CC(=O)n1cc(Nc2ccccc2C(=O)O)c2ccccc21,-4.19% (inactive)
2,COc1ccccc1N(C(=O)CCl)c1cn(C(C)=O)c2ccccc12,42.8% (inactive)
3,CC(NC(=O)COC(=O)C1CSC2(C)CCC(=O)N12)C12CC3CC(CC(C3)C1)C2 (stereo not given),-1.31% (inactive)
4,O=C(CN1CCN(Cc2ccccc2)CC1)N/N=C/c1ccccc1F,-1.58% (inactive)
5,Cn1cc(CNCc2cn(C)nc2-c2ccc(C3CCCCC3)cc2)cn1,8.48% (inactive)
6,COc1ccc(C(=O)c2ccc(Cl)cc2)cc1,6.37% (inactive)
7,CCOC(=O)C1CCN(S(=O)(=O)c2ccc(-n3cnnn3)c(C)c2)CC1,-3.24% (inactive)
8,O=C(COC(=O)c1ccc(Cl)nc1)NCc1ccco1,-2.82% (inactive)
9,Clc1cccc(Cl)c1Cn1nnc(N2CCCC2)n1,-4.55% (inactive)
10,O=C(CCCn1c(SCC(=O)c2ccc(Cl)cc2)nc2ccccc2c1=O)NCc1ccco1,-0.03% (inactive)
11,Cc1cc(C)c2cc(C)c(SCC(=O)NCc3ccco3)nc2c1,-6.87% (inactive)
12,CCc1ccccc1NC(=S)N1CCNC(=O)C1CC(=O)OC (stereo not given),3.01% (inactive)
13,Cc1ccc(NC2=C(Cl)C(=O)OC2OC(C)C)cc1 (stereo not given),-6.44% (inactive)
14,CCN(CC)S(=O)(=O)c1ccc(N2CCOCC2)c(NC(=O)c2ccc(NC(C)=O)cc2)c1,-0.34% (inactive)
15,CCCCN1/C(=C/c2ccc3ccccc3[n+]2CC)Sc2ccccc21,-5.31% (inactive)
16,CC(=S)/C=C1\Sc2ccccc2N1C,-6.98% (inactive)
17,NC(=O)C1=NOC(CNc2ncc(C(F)(F)F)cc2Cl)C1 (stereo not given),-9.36% (inactive)
18,CCN(CC)S(=O)(=O)c1ccc(C(=O)N2CCc3ccccc32)cc1,-0.89% (inactive)
19,O=C(/C=C/c1ccccc1)NCc1cccnc1,-0.63% (inactive)
20,O=C(Nc1ccccc1N1CCN(C(=O)c2ccccc2)CC1)c1cc(Br)ccc1Cl,8.71% (inactive)
21,COc1c(C)cc(Br)cc1C(=O)Nc1ccccc1N1CCN(C(=O)c2ccccc2)CC1,19.8% (inactive)
22,Cc1cc(C)n2[nH]c(=O)c(N=Nc3cccc(C(F)(F)F)c3)c2n1,46.9% (inactive)
23,Cc1[nH]n(C2=NCCS2)c(=O)c1N=Nc1ccccc1,2.69% (inactive)
24,CN(c1ccccc1C(=O)N1CCN(Cc2ccc3c(c2)OCO3)CC1)S(C)(=O)=O,-0.54% (inactive)
25,COc1ccc(NC(=O)CCC(=O)OCc2ccc(C(=O)Oc3ccc(Cl)cc3)cc2)cc1,23.3% (inactive)

row,SMILES,inhibition
1,O=C(CCC(=O)OCc1cccc(C(=O)Oc2ccccc2)c1)Nc1cccc2ccccc12,4.16% (inactive)
2,CC(C)(C)Nc1c([N+](=O)[O-])c(=O)sc2ccccc12,-10.8% (inactive)
3,NC(=O)C1CCN(C(=O)c2ccc3c(=O)n(Cc4ccco4)c(SCC(=O)c4ccccc4)nc3c2)CC1,-1.82% (inactive)
4,CN(CCO)c1nc(N)c(C#N)c(CC#N)c1C#N,-7.58% (inactive)
5,CCOc1ccccc1N1CCN(CC(=O)NC(=O)NCc2ccco2)CC1,-1.18% (inactive)
6,COc1ccc(NC(=O)N2CCCCCC2)c(OC)c1,-4.07% (inactive)
7,Cn1c(N)c(C(=O)COC(=O)c2cnc(Cl)c(Cl)c2)c(=O)n(C)c1=O,-6.46% (inactive)
8,CC(C)Cn1c(N)c(C(=O)COC(=O)c2ccc(Cl)cc2)c(=O)n(C)c1=O,11.4% (inactive)
9,COc1ccccc1CNc1nc2nc3c(c(=O)n2[nH]1)CCC3,0.1% (inactive)
10,O=c1c2c(nc3nc(NCc4ccccc4Cl)[nH]n13)CCC2,-14.3% (inactive)
11,CCOc1ccccc1CNc1nc2nc3c(c(=O)n2[nH]1)CCC3,-2.76% (inactive)
12,O=c1c2c(nc3nc(NCc4cccc(Cl)c4)[nH]n13)CCC2,2.7% (inactive)
13,O=C(CO/N=C/c1ccccc1OC(F)F)NCc1ccco1,-2.9% (inactive)
14,O=S(=O)(c1ccc(Cl)nc1)N1CCN(c2ncccn2)CC1,-8.21% (inactive)
15,CN(C)CCCNc1ncc(C(F)(F)F)cc1Cl,4.38% (inactive)
16,CC1=C(C(=O)Nc2ccc(C)cc2C)C(c2ccc(Cl)cc2)n2nc(C(=O)OC(C)C)nc2N1 (stereo not given),5.54% (inactive)
17,CN(C)CCCNC(=O)/C(=C\c1ccc(-c2cccc([N+](=O)[O-])c2)o1)NC(=O)c1ccccc1,-5.38% (inactive)
18,CN(C)CCNC(=O)/C(=C/c1ccc(-c2cccc(Cl)c2)o1)NC(=O)c1ccccc1,5.87% (inactive)
19,CN(C)CCCNC(=O)/C(=C\c1ccc(-c2ccc(Br)cc2)o1)NC(=O)c1ccccc1,6.54% (inactive)
20,CN(C)CCNC(=O)/C(=C/c1ccc(-c2ccc(Cl)cc2)o1)NC(=O)c1ccccc1,10.2% (inactive)
21,COC(=O)C1=C(c2cc3ccccc3s2)C[C@@H]2CC[C@H]1N2C(=O)NCCCOC(C)C,-2.33% (inactive)
22,Cc1cccc(/N=C/c2c(C)[nH]n(-c3ccccc3)c2=O)n1,-10.6% (inactive)
23,O=C(Cn1nc(CNc2ccc(Br)cc2)[n+]2c1CCCCC2)c1ccc([N+](=O)[O-])cc1,28.2% (inactive)
24,O=C(Cn1nc(CNc2ccc(Cl)cc2)[n+]2c1CCCCC2)c1ccccc1,9.42% (inactive)
25,COC(=O)CN1C(=O)[C@@H]2[C@H](C1=O)[C@@H]1CC(C(=O)OC)=C[C@@H](C(=O)OC)[C@@H]3C1=C(C(=O)[C@@]3(C)NC(=O)c1ccccc1)[C@@H]2C,-6.86% (inactive)

row,SMILES,inhibition
1,CS(=O)(=O)N(CCc1ccccc1)CC(=O)NCc1ccccc1Cl,6% (inactive)
2,COc1ccc(CSc2nnc(C)n2N)cc1Br,-9.64% (inactive)
3,COc1cc(/C=C(\NC(C)=O)C(=O)NC(C)(C)C)ccc1OC(C)=O,-3% (inactive)
4,CCOC(=O)CSc1nc(C)cc(C)c1C#N,-7.74% (inactive)
5,CCCOC(=O)CSc1nc(N)c(C#N)c(CC)c1C#N,-6.1% (inactive)
6,COC(=O)CSc1nc(N)c(C#N)c(C(C)C)c1C#N,0.87% (inactive)
7,COC(=O)CSc1nc(N)c(C#N)c(-c2ccc(O)cc2)c1C#N,-2.05% (inactive)
8,COc1ccc(N(CC(=O)Nc2c(C)n(C)n(-c3ccccc3)c2=O)S(=O)(=O)c2ccc(F)cc2)cc1,-0.85% (inactive)
9,CC(C)OC(=O)CSc1nnc(-c2cnccn2)n1-c1ccccc1,-8.06% (inactive)
10,CC(NC(=S)Nc1ccc([N+](=O)[O-])cc1)c1ccncc1 (stereo not given),2.79% (inactive)
11,CC(C)(C)Nc1nc(SCc2ccccc2)nc(N2CCOCC2)n1,1.1% (inactive)
12,O=C(NCc1ccco1)C(=O)NCC1OCCN1S(=O)(=O)c1ccc(F)cc1 (stereo not given),0.03% (inactive)
13,Nc1c2c(nc3ccccc13)N(C1CCCCC1)CC2,1.71% (inactive)
14,Nc1c2c(nc3ccc(Br)cc13)N(c1ccccc1)CC2,14.3% (inactive)
15,COC(=O)c1cnn(-c2nc3c(C)cccc3s2)c1C,-0.32% (inactive)
16,CCOC(=O)c1cnn(-c2nc3c(C)cccc3s2)c1C,-7.79% (inactive)
17,O=C(O)COCc1nc2ccccc2s1,0.38% (inactive)
18,CCCC(=O)N1CCN(c2ccc([N+](=O)[O-])cc2Cl)CC1,6.77% (inactive)
19,O=C(Nc1cccc(Cl)c1N1CCOCC1)c1ccc([N+](=O)[O-])o1,1.19% (inactive)
20,O=C(Nc1cccc(Cl)c1N1CCCCC1)c1ccc(N2CCOCC2)c([N+](=O)[O-])c1,2.9% (inactive)
21,CCCC(=O)N1CCN(c2ccc(NC(=O)c3ccco3)cc2)CC1,-4.48% (inactive)
22,CCCC(=O)N1CCN(c2ccc(NC(=O)c3ccc(Br)o3)cc2)CC1,-2.24% (inactive)
23,O=C(Nc1ccc(N2CCOCC2)c(Cl)c1)c1ccc(Br)o1,5.36% (inactive)
24,CC(=O)N1CCN(c2ccc(NC(=O)c3ccc(N4CCCC4)c([N+](=O)[O-])c3)cc2Cl)CC1,44.6% (inactive)
25,CCCC(=O)N1CCN(c2ccc(NC(=O)c3cc4ccccc4o3)cc2Cl)CC1,11% (inactive)
